This is an account of results in PubChem BioAssay (Tox21).

Inconclusive results are not listed. A call without a number means that no potency is given here. Unmarked numbers belong to inactive results. Calls of active or inactive are those of the source. Calls follow the shape of the dose curve; as a rule, active = well fitted cell-killing curve with a large enough effect in the repeat runs; inconclusive = weak or mixed curves, or effect the other way; inactive = flat fitted curve, though single readings scatter.

A short description of one assay: cAMP Responsive Elements (CRE) small molecule antagonists, cell-based qHTS assay: qHTS cell viability counter screen (AID 2060913). Also: nearly all actives have a fitted effect of over 40% in size. Also: potency is read from the fitted curve at half-maximal effect. The settings on record: CRE-bla HEK293T viability, CellTiter-Glo luminescence, 5 h; series mostly up to 92.4 µM. The procedure, abridged: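 Cytotoxicity read in the same wells as the CRE-bla HEK293T antagonist assay: after 3 h compound with 0.25 uM NKH477 final and 2 h beta-lactamase substrate, CellTiter-Glo luminescence measured.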
Consider `Cc1c(N)cccc1Cl`, for which the Potency result is “inactive”.

As to `Oc1ccc(CCNCCCCCCNCCc2ccccc2)cc1O`, the Potency result was “inactive”.

Regarding `c1ccc2c(c1)-c1ccc3ccc4cccc5cc-2c1c3c45`, the Potency result is “inactive”.

As for `FC1(F)C(F)(F)C(F)(F)C2(F)C(F)(F)C(F)(F)C(F)(F)C(F)(F)C2(F)C1(F)F` (stereo not drawn), the Potency result is “inactive”.

`CN(C)CCc1c[nH]c2ccc(C[C@H]3COC(=O)N3)cc12`: the Potency result is “inactive”.

On to `CCn1cc(C(=O)O)c(=O)c2cc(F)c(N3CCNCC3)cc21`, for which the Potency result was “inactive”.

Regarding `Oc1ccc(C(c2ccc(O)cc2)C(Cl)(Cl)Cl)cc1`, the Potency result is “inactive”.

With `COC(=O)[C@@H]1CC2=CC(=O)CC[C@]2(C)[C@@]23O[C@@H]2C[C@@]2(C)[C@@H](CC[C@@]24CCC(=O)O4)[C@H]13`, the Potency entry is “inactive”.

As to `O=C(O)Cc1ccccc1Nc1c(Cl)cccc1Cl`, the Potency entry was “inactive”.

As for `CCCCOCCOCCSC#N`, the Potency entry was “inactive”.

With `C=COCCCCO`, the Potency result is “inactive”.

For `O=C(O)C[C@H](NC(=O)OCc1ccccc1)C(=O)O`, the Potency result is “inactive”.

`Nc1nc(N)c(-c2ccccc2)s1`: the Potency result was “inactive”.

For the compound `O=C(O)C1CCC1`, the Potency result is “inactive”.

For `COCC(C)O` (stereo not drawn), the Potency entry was “inactive”.

Regarding `COc1ccccc1N1CCN(CC(O)COc2cc(OC)c(OC)c(OC)c2)CC1` (stereo not drawn), the Potency result was “inactive”.

Consider `C=C(C)C(=O)NCCCN(C)C`, for which the Potency result is “inactive”.

For `O=S(=O)(O)c1ccc(Cl)cc1`, the Potency entry was “inactive”.

As for `C[C@@H]1O[C@@H](O[C@@H]2[C@@H](O)[C@H](OCCc3ccc(O)c(O)c3)O[C@H](CO[C@@H]3O[C@H](CO)[C@@H](O)[C@H](O)[C@H]3O)[C@H]2OC(=O)/C=C/c2ccc(O)c(O)c2)[C@H](O)[C@H](O)[C@H]1O`, the Potency result was “inactive”.

For `CCOC(=O)[C@@](C)(N)Cc1ccc(O)c(O)c1`, the Potency entry was “inactive”.

For `O=C(O)CCCC[P+](c1ccccc1)(c1ccccc1)c1ccccc1`, the Potency result is “inactive”.

Take `CCCCCCOc1ccc(N)cc1`: the Potency result was “inactive”.

As for `CCc1nnc(NS(=O)(=O)c2ccc(N)cc2)s1`, the Potency result is “inactive”.

Take `CC(=O)Oc1ccc(C)cc1`: the Potency entry is “inactive”.

As to `CCCOc1sc(C(=O)N2CCC(c3cc(CN)ccc3F)CC2)c(C)c1Br`, the Potency was 56 µM (active).

As to `CCCCCCCCCCCCCCCCBr`, the viability change, negative = cytotoxic is -5.25% [at 18.9 µM].

Turning to `Nc1nc2ncc(CNc3ccc(C(=O)N[C@@H](CCC(=O)O)C(=O)O)cc3)nc2c(=O)[nH]1`, the Potency result was “inactive”.

For `CC(C)(C)c1ccc(C(=O)O)cc1`, the Potency entry is “inactive”.

Regarding `Cc1c(-c2ccc(O)cc2)n(Cc2ccc(OCCN3CCCCCC3)cc2)c2ccc(O)cc12`, the Potency entry was “inactive”.

In the case of `CS(C)=O`, the Potency entry is “inactive”.

Consider `CCCCCCCCCCCCCCCCCC(=O)OCC(CC)CCCC` (stereo not drawn), for which the Potency result is “inactive”.

On to `CCN[C@H]1C[C@H](C)S(=O)(=O)c2sc(S(N)(=O)=O)cc21`, for which the Potency result was “inactive”.

In the case of `O=C(O)CCCCCC(=O)O`, the Potency result is “inactive”.

With `CC(=O)OCC(CCn1cnc2cnc(N)nc21)COC(C)=O`, the Potency entry was “inactive”.

For the compound `CC(C)(O)c1ccc(CNC(=O)c2cccnc2Oc2ccc3nonc3c2)cc1`, the Potency result was “inactive”.

Turning to `C=C(C)C(=O)OCCCCCCCCCCCCCCCCCC`, the viability change, negative = cytotoxic was 12.4% [at 18.9 µM].

Turning to `C=C(C)[C@@H]1CC[C@@H](C)C[C@@H]1O`, the Potency entry was “inactive”.

Turning to `NCCN1CCNC1=O`, the Potency result is “inactive”.

Take `CCCC(=O)OCOC(=O)C1=C(C)NC(C)=C(C(=O)OC)C1c1cccc(Cl)c1Cl` (stereo not drawn): the Potency result was “inactive”.

A further assay in a line: cAMP Responsive Elements (CRE) small molecule agonists, cell-based qHTS assay: qHTS cell viability counter screen (AID 2060914). Also: nearly all actives have a fitted effect of over 50% in size. The settings on record: CRE-bla HEK293T viability, CellTiter-Glo luminescence, 5 h; series mostly up to 92.4 µM. The procedure, abridged: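 Cytotoxicity counter screen multiplexed with the CRE-bla reporter assay in HEK 293T cells: 3 h compound exposure at 37 °C, followed by CellTiter-Glo luminescence measured in the same wells.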
For the compound `Cc1c(N)cccc1Cl`, the Potency entry is “inactive”.

`Oc1ccc(CCNCCCCCCNCCc2ccccc2)cc1O`: the Potency entry is “inactive”.

Consider `c1ccc2c(c1)-c1ccc3ccc4cccc5cc-2c1c3c45`, for which the Potency result is “inactive”.

`FC1(F)C(F)(F)C(F)(F)C2(F)C(F)(F)C(F)(F)C(F)(F)C(F)(F)C2(F)C1(F)F` (stereo not drawn): the Potency entry was “inactive”.

As to `CN(C)CCc1c[nH]c2ccc(C[C@H]3COC(=O)N3)cc12`, the Potency result was “inactive”.

Consider `CCn1cc(C(=O)O)c(=O)c2cc(F)c(N3CCNCC3)cc21`, for which the Potency result was “inactive”.

`Oc1ccc(C(c2ccc(O)cc2)C(Cl)(Cl)Cl)cc1`: the Potency result is “inactive”.

Turning to `COC(=O)[C@@H]1CC2=CC(=O)CC[C@]2(C)[C@@]23O[C@@H]2C[C@@]2(C)[C@@H](CC[C@@]24CCC(=O)O4)[C@H]13`, the Potency entry is “inactive”.

As for `O=C(O)Cc1ccccc1Nc1c(Cl)cccc1Cl`, the Potency entry is “inactive”.

For `CCCCOCCOCCSC#N`, the Potency result is “inactive”.

Take `C=COCCCCO`: the Potency entry is “inactive”.

Regarding `O=C(O)C[C@H](NC(=O)OCc1ccccc1)C(=O)O`, the Potency result is “inactive”.

Consider `Nc1nc(N)c(-c2ccccc2)s1`, for which the Potency entry is “inactive”.

For `O=C(O)C1CCC1`, the Potency entry is “inactive”.

Consider `COCC(C)O` (stereo not drawn), for which the Potency result was “inactive”.

As to `COc1ccccc1N1CCN(CC(O)COc2cc(OC)c(OC)c(OC)c2)CC1` (stereo not drawn), the Potency entry is “inactive”.

With `C=C(C)C(=O)NCCCN(C)C`, the Potency result is “inactive”.

Take `O=S(=O)(O)c1ccc(Cl)cc1`: the Potency entry is “inactive”.

`C[C@@H]1O[C@@H](O[C@@H]2[C@@H](O)[C@H](OCCc3ccc(O)c(O)c3)O[C@H](CO[C@@H]3O[C@H](CO)[C@@H](O)[C@H](O)[C@H]3O)[C@H]2OC(=O)/C=C/c2ccc(O)c(O)c2)[C@H](O)[C@H](O)[C@H]1O`: the Potency entry is “inactive”.

With `CCOC(=O)[C@@](C)(N)Cc1ccc(O)c(O)c1`, the Potency result is “inactive”.

As to `O=C(O)CCCC[P+](c1ccccc1)(c1ccccc1)c1ccccc1`, the Potency entry is “inactive”.

`CCCCCCOc1ccc(N)cc1`: the Potency entry was “inactive”.

On to `CCc1nnc(NS(=O)(=O)c2ccc(N)cc2)s1`, for which the Potency result was “inactive”.

`CC(=O)Oc1ccc(C)cc1`: the Potency result was “inactive”.

For `CCCOc1sc(C(=O)N2CCC(c3cc(CN)ccc3F)CC2)c(C)c1Br`, the Potency entry is “inactive”.

`CCCCCCCCCCCCCCCCBr`: the activity change, negative = cytotoxicity was 6.55% [at 18.9 µM].

In the case of `Nc1nc2ncc(CNc3ccc(C(=O)N[C@@H](CCC(=O)O)C(=O)O)cc3)nc2c(=O)[nH]1`, the Potency entry was “inactive”.

For the compound `CC(C)(C)c1ccc(C(=O)O)cc1`, the Potency entry is “inactive”.

In the case of `Cc1c(-c2ccc(O)cc2)n(Cc2ccc(OCCN3CCCCCC3)cc2)c2ccc(O)cc12`, the Potency entry was “inactive”.

In the case of `CS(C)=O`, the Potency result is “inactive”.

Take `CCCCCCCCCCCCCCCCCC(=O)OCC(CC)CCCC` (stereo not drawn): the Potency entry is “inactive”.

For the compound `CCN[C@H]1C[C@H](C)S(=O)(=O)c2sc(S(N)(=O)=O)cc21`, the Potency result was “inactive”.

Consider `O=C(O)CCCCCC(=O)O`, for which the Potency entry was “inactive”.

In the case of `CC(=O)OCC(CCn1cnc2cnc(N)nc21)COC(C)=O`, the Potency entry was “inactive”.

As to `CC(C)(O)c1ccc(CNC(=O)c2cccnc2Oc2ccc3nonc3c2)cc1`, the Potency entry is “inactive”.

Turning to `C=C(C)C(=O)OCCCCCCCCCCCCCCCCCC`, the activity change, negative = cytotoxicity was 2.15% [at 18.9 µM].

Take `C=C(C)[C@@H]1CC[C@@H](C)C[C@@H]1O`: the Potency result is “inactive”.

For the compound `NCCN1CCNC1=O`, the Potency entry is “inactive”.

As for `CCCC(=O)OCOC(=O)C1=C(C)NC(C)=C(C(=O)OC)C1c1cccc(Cl)c1Cl` (stereo not drawn), the Potency entry is “inactive”.
